Source: ChEMBL document CHEMBL4513216, “Probing the Open Global Health Chemical Diversity Library for Multistage-Active Starting Points for Next-Generation Antimalarials” (ACS Infect Dis, 2020)
Out of some 65,000 compounds screened, about 2,100 (3.2%) showed an effect of 50% or more. The median lay at about -52%. The entries come from a sample that favours strong results as a whole.

These molecules were tested on Plasmodium falciparum (assay: Screen against P. falciparum Asexual Blood Stage (ABS), at 5uM). Conditions: tested at 5 uM.
Type: functional, Dd2

SMILES | INHIBITION
COCc1nc(C(=O)N2CCCC2Cn2cc(C)cn2)cs1 (stereo not given) | -179%
COCCOCC(=O)N1C[C@@H]2CC[C@H](Oc3ccccc3Cl)[C@@H]2C1 | -103%
N[C@H]1CN(Cc2cnc(N3CCCC3)nc2)C[C@@H]1C1CC1 | -9%
Cc1n[nH]cc1CNCC1(c2ccc3c(c2)OCO3)CCOCC1 | -37.3%
COc1ccc(-n2ccc(C(=O)NCCN3CCC(C)CC3)n2)cc1 | -1.58%
O=C(c1cc(-n2cccn2)ccc1Cl)N1CCC(N2CCCC2=O)CC1 | -100%
Cc1nn(C)c(N2CCOCC2)c1CNCc1ccnn1C | -222%
Cc1ccc(NC2CCN(C(=O)c3ccc(F)cc3Cl)CC2)nn1 | -116%
COCC(=O)N1Cc2ccnn2CC(COCCN(C)C)C1 (stereo not given) | -13.6%
CCOCc1cnc2n1CCN(C(=O)c1cn(C)c3ccccc13)C2C (stereo not given) | -9.29%
CNCC(=O)N1CCC(c2ccnc(Nc3ccc(C)cn3)n2)C1 (stereo not given) | -163%
Cc1ccc2c(n1)N(CCN(C)C)CCN(Cc1c(C)noc1C)C2 | 63.1%
c1cc2c(cc1CSCc1noc(C3CC3)n1)OCCO2 | -17%
O=C(CN1CCC(C(=O)c2cc(F)ccc2F)CC1)NC1CCCC1 | -63.8%
CCC(Nc1nc(CCN)nc2ccccc12)c1cc(C)ccn1 (stereo not given) | -22%
CC(C)c1nc(O)c2nnn(C[C@@H]3CCCN(Cc4cccs4)C3)c2n1 | -32.9%
c1cnc(N2CCOC3(CCN(CC4CCOC4)CC3)C2)nc1 (stereo not given) | -13%
CC(C#N)CSc1ccccc1NCC(=O)NC1CCCCC1 (stereo not given) | -56.9%
O=C(c1cocn1)N1CC[C@H]2OCC[C@@]2(COc2ncccc2F)C1 | -34.6%
O=C(NCCNc1cncc(Br)c1)c1ccc(O)cc1 | 52.2%
O=C([C@H]1CCCO1)N1CCOC2(CCCN(c3ncccc3F)C2)C1 (stereo not given in full) | -9.29%
CC(C)c1nnc(CN2CCCC(Cn3cncn3)C2)o1 (stereo not given) | 53.1%
CC(=O)N(Cc1ncc(C(C)C)o1)C1CCN(Cc2nccn2C)C1 (stereo not given) | -176%
Cn1cnnc1C1CCCN(C(=O)NCCn2ccnc2)C1 (stereo not given) | -164%
O=S(=O)(c1ccccc1)N1CCC2(CCCN2Cc2cccc(Cl)c2)C1 (stereo not given) | 18.8%
CC(=O)N(C)Cc1ccccc1NC(=O)N(C)CCc1cccs1 | -28.3%
OC1(CN2CCCCC2)CCN(Cc2c[nH]c(CC3CCCC3)n2)C1 (stereo not given) | 54.6%
CC1(C)CC(N(Cc2ccccc2)Cc2cccnc2)CC(C)(C)N1 | 54.6%

SMILES | INHIBITION
CCN1CCCC(O)(c2nc(C)c(CCOc3ccccc3Cl)s2)CC1 (stereo not given) | 21%
CCOc1ncccc1CNC(=O)Nc1ccc(CC)cc1 | -138%
COc1ncccc1CNC(=O)c1ccco1 | -16.5%
O=C(NCC1CC1)C1CCC2(CCN(C(=O)c3cnccn3)CC2)O1 (stereo not given) | -40.1%
CCc1noc(C)c1C(=O)N1CCCCC1Cn1cc(C)cn1 (stereo not given) | -104%
CCS(=O)(=O)N1CCc2c(COCc3ccncc3)cncc2C1 | -181%
Cc1ccc(CN2C[C@@H]3C[C@H](C(=O)Nc4cccnc4)[C@H](C2)O3)cc1 | 41.3%
O=C(c1csc(-c2ccc(C(F)(F)F)cc2)n1)N1CCCNCC1 | -4.67%
COc1ccccc1C(=O)Nc1ccc(OC2CCN(C)CC2)cc1 | 64.2%
Cc1cnc(C(=O)N[C@H]2CN(CCS(C)(=O)=O)C[C@@H]2C2CC2)cn1 | -47.7%
Cc1noc(-c2ccnc(Oc3ccc(CN4CCCC4)cc3C)c2)n1 | 53.3%
CC(C)N(C)Cc1cnc2n1CCN(C(=O)c1cccs1)C2 | 62.6%
CCOC1COC2(CCN(C(=O)c3cccc(C)n3)CC2)C1 (stereo not given) | -46%
CS(=O)(=O)N1CC(c2nc(N)ncc2-c2ccc(F)cc2)C1 | -47.4%
Cc1ccc(CN2CC[C@H]3OCC[C@@H](C(=O)N4CCCCO4)[C@@H]3C2)o1 | -9.16%
O=C(NCc1ccco1)[C@@H]1CCO[C@@H]2CCN(CC3CC3)C[C@@H]21 | -37.9%
CC(C)c1cc(C(=O)N2CCOC3(CCCC3)C2)no1 | -111%
COCCO[C@H]1CCN(Cc2ccoc2)[C@H]1Cc1cccnc1 | -10.4%
O=C(c1cocn1)N1C[C@@H]2CN(Cc3ccco3)CCO[C@@H]2C1 | -6.8%
Cc1cc(C[C@@H]2CCC[C@H]2NCc2cc(F)ccc2F)on1 | 20.7%
CC1CCCCN1C(=O)CCc1nnc(-c2ccccc2)o1 (stereo not given) | -26.9%
O=C(NCCCSc1ccc(F)cc1)C1CCc2cn[nH]c2C1 (stereo not given) | -54.6%
COCCN1C[C@@H]2[C@@H](OC)CCN(Cc3ccsc3)[C@@H]2C1 | 66.7%
Cc1nn(C)cc1S(=O)(=O)NCC(c1ccccc1)N1CCCCCC1 (stereo not given) | 12.9%
CS(=O)(=O)NC[C@]12COC[C@H]1CN(C(=O)C1CC(F)(F)C1)C2 | -80.1%
Cc1cc(C)n(CC2CN(CC(=O)NCc3ccccn3)CCO2)n1 (stereo not given) | -102%
O=C(Cc1ccc2c(c1)CCCC2)N[C@@H]1CC[C@@H](n2ccnc2)[C@@H]1O | -119%
